Where a chain is given by its changes, count along the chain named.
B1: AGGT (dsDNA)
DNA 1: GCTATCTAGTGCTCAGTACGCACTGAGGTAGGAAACTTCTGGCAGGACCAGGTCATGAGATCGGAAGAGCACACGTCTGAACTCCAGTCA
DNA 2: TGACTGGAGTTCAGACGTGTGCTCTTCCGATCTCATGACCTGGTCCTGCCAGAAGTTTCCTACCTCAGTGCGTACTGAGCACTAGATAGC
RNA: AAUUUCUACUCUUGUAGAUAGGAAACUUCUGGCAGGACC
B2: ATAA (dsDNA)
DNA 1: B1 DNA 1 with G27T, G28A, T29A
DNA 2: B1 DNA 2 with A62T, C63T, C64A
RNA: B1 RNA
B3: CCGG (dsDNA)
DNA 1: B1 DNA 1 with A26C, G27C, T29G
DNA 2: B1 DNA 2 with A62C, C64G, T65G
RNA: B1 RNA
B4: CCTA (dsDNA)
DNA 1: B1 DNA 1 with A26C, G27C, G28T, T29A
DNA 2: B1 DNA 2 with A62T, C63A, C64G, T65G
RNA: B1 RNA
B5: CCTG (dsDNA)
DNA 1: B1 DNA 1 with A26C, G27C, G28T, T29G
DNA 2: B1 DNA 2 with A62C, C63A, C64G, T65G
RNA: B1 RNA
B6: CGGG (dsDNA)
DNA 1: B1 DNA 1 with A26C, T29G
DNA 2: B1 DNA 2 with A62C, T65G
RNA: B1 RNA
B7: AGTC (dsDNA)
DNA 1: B1 DNA 1 with G28T, T29C
DNA 2: B1 DNA 2 with A62G, C63A
RNA: B1 RNA
B8: CCCC (dsDNA)
DNA 1: B1 DNA 1 with A26C, G27C, G28C, T29C
DNA 2: B1 DNA 2 with A62G, C63G, C64G, T65G
RNA: B1 RNA
B9: AGTT (dsDNA)
DNA 1: B1 DNA 1 with G28T
DNA 2: B1 DNA 2 with C63A
RNA: B1 RNA
B10: AGTG (dsDNA)
DNA 1: B1 DNA 1 with G28T, T29G
DNA 2: B1 DNA 2 with A62C, C63A
RNA: B1 RNA
B11: ATGA (dsDNA)
DNA 1: B1 DNA 1 with G27T, T29A
DNA 2: B1 DNA 2 with A62T, C64A
RNA: B1 RNA
B12: ATGT (dsDNA)
DNA 1: B1 DNA 1 with G27T
DNA 2: B1 DNA 2 with C64A
RNA: B1 RNA
B13: CCTT (dsDNA)
DNA 1: B1 DNA 1 with A26C, G27C, G28T
DNA 2: B1 DNA 2 with C63A, C64G, T65G
RNA: B1 RNA
B14: AGTA (dsDNA)
DNA 1: B1 DNA 1 with G28T, T29A
DNA 2: B1 DNA 2 with A62T, C63A
RNA: B1 RNA
B15: CCTC (dsDNA)
DNA 1: B1 DNA 1 with A26C, G27C, G28T, T29C
DNA 2: B1 DNA 2 with A62G, C63A, C64G, T65G
RNA: B1 RNA

Columns and labels:
Experiment in all cases: Spec-seq (native PAGE EMSA with sequencing of bound and unbound); 25 mM Tris-HCl pH 7.4, 150 mM KCl, 5 mM MgCl2, 10% glycerol, 1 mM DTT, 40 ng/uL salmon sperm DNA; 400 nM Cas12a, 480 nM crRNA, 50 nM library, 37 C 1 h; native PAGE at room temperature; high values mean tight binding
Conditions in all cases: protein: recombinant
dAsCas12a Ultra = dAsCas12a Ultra (Acidaminococcus sp., UniProt U2UMQ6 1-1307, M537R;F870L;D908A;E993A;D1235A)
dAsCas12a S542R = dAsCas12a S542R (Acidaminococcus sp., UniProt U2UMQ6 1-1307, S542R;D908A;E993A;D1235A);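 further: relative affinity from the bound to unbound sequence frequency ratio in Spec-seq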
d-enCas12a = d-enCas12a (Acidaminococcus sp., UniProt U2UMQ6 1-1307, E174R;S542R;K548R;D908A;E993A;D1235A)
d-enCas12a-Ultra = d-enCas12a-Ultra (Acidaminococcus sp., UniProt U2UMQ6 1-1307, E174R;S542R;K548R;M537R;F870L;D908A;E993A;D1235A);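 further: relative affinity from the bound to unbound sequence frequency ratio in Spec-seq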
dAsCas12a E174R = dAsCas12a E174R (Acidaminococcus sp., UniProt U2UMQ6 1-1307, E174R;D908A;E993A;D1235A);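 further: relative affinity from the bound to unbound sequence frequency ratio in Spec-seq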
dAsCas12a K548R = dAsCas12a K548R (Acidaminococcus sp., UniProt U2UMQ6 1-1307, K548R;D908A;E993A;D1235A)

Row | Binder | binding signal (dAsCas12a Ultra) | binding signal (dAsCas12a S542R) | binding signal (d-enCas12a) | binding signal (d-enCas12a-Ultra) | binding signal (dAsCas12a E174R) | binding signal (dAsCas12a K548R)
1 | B1 | -8.68 lnKA | -8.5 lnKA | -5.71 lnKA | -3.43 lnKA | – | –
2 | B2 | -8.76 lnKA | -8.17 lnKA | -5.28 lnKA | -3.12 lnKA | -8.75 lnKA | –
3 | B3 | -8.87 lnKA | -8.41 lnKA | -6.11 lnKA | -3.44 lnKA | – | –
4 | B4 | -7.06 lnKA | -7.77 lnKA | -5.38 lnKA | -2.2 lnKA | -5.98 lnKA | –
5 | B5 | -7.53 lnKA | -8.1 lnKA | -5.7 lnKA | -3.13 lnKA | -7.6 lnKA | –
6 | B6 | -8.98 lnKA | – | -6.24 lnKA | -3.42 lnKA | – | –
7 | B7 | -8.75 lnKA | -8.14 lnKA | -2.3 lnKA | -0.544 lnKA | -8.31 lnKA | -7.9 lnKA
8 | B8 | -8.74 lnKA | -4.35 lnKA | -1.8 lnKA | -0.387 lnKA | -8.52 lnKA | –
9 | B9 | -8.9 lnKA | -8.18 lnKA | -4.88 lnKA | -1.91 lnKA | -8.38 lnKA | –
10 | B10 | -8.77 lnKA | -8.41 lnKA | -3.79 lnKA | -1.18 lnKA | -8.75 lnKA | –
11 | B11 | -8.29 lnKA | -7.95 lnKA | -5.35 lnKA | -3.17 lnKA | -8.88 lnKA | –
12 | B12 | -8.98 lnKA | -8.67 lnKA | -5.72 lnKA | -3.21 lnKA | – | –
13 | B13 | -8.97 lnKA | -8.32 lnKA | -5.69 lnKA | -3.27 lnKA | -8.31 lnKA | –
14 | B14 | -8.43 lnKA | -7.93 lnKA | -2.11 lnKA | -0.526 lnKA | -8.14 lnKA | -8.98 lnKA
15 | B15 | -6.9 lnKA | -7.68 lnKA | -5.18 lnKA | -2.06 lnKA | -6.59 lnKA | –

From PMC8222333, “AsCas12a ultra nuclease facilitates the rapid generation of therapeutic cell medicines”
